PubChem BioAssay AID1159580 (chemical genetic matrix, 2015)
Among all 5,500 compounds or so, about 2,000 (36%) were called active. Inconclusive results (about 18%) are left out. No stated cut-off is given here; in the data, active means normalized growth mostly below about 0.91 (no sharp cut-off); inconclusive means no clear call, values can overlap the other calls; inactive means mostly above about 0.92. The list shows a part of the results.

Test: chemical genetic growth profiling, strain panel (AID 1159580);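 further: tested at 20 µM; growth read once vehicle control cultures reached saturation at 30 °C; 1 = growth at the plate median or of vehicle wells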
Details: growth OD

Measured: normalized growth

CCCCCCCCCCC[C@@H](C[C@H]1OC(=O)[C@H]1CCCCCC)OC(=O)[C@@H](CC(C)C)NC=O
inactive: S. cerevisiae deletion strains, locus YJR043C, strain POL32, stronger effect = lower value 1.03 | S. cerevisiae deletion strains, locus YJR075W, strain HOC1, stronger effect = lower value 1.06 | S. cerevisiae deletion strains, locus YKL009W, strain mrt4, stronger effect = lower value 0.996 | S. cerevisiae deletion strains, locus YKL068W, stronger effect = lower value 1 | S. cerevisiae deletion strains, locus YKL085W, strain MDH1 (second series), stronger effect = lower value 1.02 | S. cerevisiae deletion strains, locus YKL085W, strain MDH1, stronger effect = lower value 1.02 | S. cerevisiae deletion strains, locus YKL160W, strain elf1, stronger effect = lower value 0.988 | S. cerevisiae deletion strains, locus YKL190W, strain CNB1, stronger effect = lower value 1.03 | S. cerevisiae deletion strains, locus YKR001C, strain vps1, stronger effect = lower value 1.03 | S. cerevisiae deletion strains, locus YKR026C, strain gcn3, stronger effect = lower value 1.03 | S. cerevisiae deletion strains, locus YKR091W, strain srl3, stronger effect = lower value 1.05 | S. cerevisiae deletion strains, locus YLL001W, strain dnm1, stronger effect = lower value 1.04 | S. cerevisiae deletion strains, locus YLL026W, stronger effect = lower value 0.997 | S. cerevisiae deletion strains, locus YLL041C, strain sdh2, stronger effect = lower value 1.03 | S. cerevisiae deletion strains, locus YLR027C, strain aat2, stronger effect = lower value 1.03 | S. cerevisiae deletion strains, locus YLR039C, strain RIC1, stronger effect = lower value 1.03 | S. cerevisiae deletion strains, locus YLR058C, strain SHM2, stronger effect = lower value 1.04 | S. cerevisiae deletion strains, locus YLR102C, strain apc9, stronger effect = lower value 1.01 | S. cerevisiae deletion strains, locus YLR221C, strain rsa3, stronger effect = lower value 1.03 | S. cerevisiae deletion strains, locus YLR258W, strain gsy2, stronger effect = lower value 1.03 | S. cerevisiae deletion strains, locus YLR262C, strain YPT6 (second series), stronger effect = lower value 1.1 | S. cerevisiae deletion strains, locus YLR262C, strain YPT6, stronger effect = lower value 1.07 | S. cerevisiae deletion strains, locus YLR268W, strain sec22, stronger effect = lower value 1.02 | S. cerevisiae deletion strains, locus YLR320W, strain mms22, stronger effect = lower value 1.05 | S. cerevisiae deletion strains, locus YLR330W, strain CHS5, stronger effect = lower value 1.03 | S. cerevisiae deletion strains, locus YLR342W, strain FKS1 (second series), stronger effect = lower value 1.02 | S. cerevisiae deletion strains, locus YLR342W, strain FKS1, stronger effect = lower value 1.01 | S. cerevisiae deletion strains, locus YLR357W, strain rsc2, stronger effect = lower value 1.09 | S. cerevisiae deletion strains, locus YLR370C, strain arc18, stronger effect = lower value 1.03 | S. cerevisiae deletion strains, locus YLR371W, strain rom2, stronger effect = lower value 1.01 | S. cerevisiae deletion strains, locus YLR384C, strain iki3, stronger effect = lower value 1.03 | S. cerevisiae deletion strains, locus YLR418C, strain cdc73, stronger effect = lower value 1.03 | S. cerevisiae deletion strains, locus YML016C, strain PPZ1, stronger effect = lower value 1.04 | S. cerevisiae deletion strains, locus YML032C, strain rad52, stronger effect = lower value 1.04 | S. cerevisiae deletion strains, locus YML120C, strain ndi1, stronger effect = lower value 1.02 | S. cerevisiae deletion strains, locus YML124C, strain tub3, stronger effect = lower value 1.01 | S. cerevisiae deletion strains, locus YMR058W, strain fet3, stronger effect = lower value 1.06 | S. cerevisiae deletion strains, locus YMR078C, strain ctf18, stronger effect = lower value 1.03 | S. cerevisiae deletion strains, locus YMR125W, strain sto1, stronger effect = lower value 1.05 | S. cerevisiae deletion strains, locus YMR129W, stronger effect = lower value 1.02 | S. cerevisiae deletion strains, locus YMR205C, strain PFK2, stronger effect = lower value 1.02 | S. cerevisiae deletion strains, locus YMR223W, strain ubp8, stronger effect = lower value 1.03 | S. cerevisiae deletion strains, locus YMR231W, strain pep5, stronger effect = lower value 1.05 | S. cerevisiae deletion strains, locus YMR263W, strain SAP30, stronger effect = lower value 1.04 | S. cerevisiae deletion strains, locus YMR307W, strain GAS1, stronger effect = lower value 1.05 | S. cerevisiae deletion strains, locus YNL067W, strain RPL9B, stronger effect = lower value 1.04 | S. cerevisiae deletion strains, locus YNL071W, strain lat1, stronger effect = lower value 1.02 | S. cerevisiae deletion strains, locus YNL128W, strain TEP1, stronger effect = lower value 1.02 | S. cerevisiae deletion strains, locus YNL153C, strain GIM3, stronger effect = lower value 1.04 | S. cerevisiae deletion strains, locus YNL209W, strain ssb2, stronger effect = lower value 1.06 | S. cerevisiae deletion strains, locus YNL233W, strain BNI4, stronger effect = lower value 1.03 | S. cerevisiae deletion strains, locus YNL248C, strain rpa49, stronger effect = lower value 1.06 | S. cerevisiae deletion strains, locus YNL250W, strain rad50, stronger effect = lower value 1.03 | S. cerevisiae deletion strains, locus YNL271C, strain bni1, stronger effect = lower value 1.02 | S. cerevisiae deletion strains, locus YNL298W, strain CLA4, stronger effect = lower value 1.03 | S. cerevisiae deletion strains, locus YNL307C, strain MCK1, stronger effect = lower value 1.03 | S. cerevisiae deletion strains, locus YNL322C, strain KRE1 (second series), stronger effect = lower value 1.03 | S. cerevisiae deletion strains, locus YNL322C, strain KRE1, stronger effect = lower value 1.04 | S. cerevisiae deletion strains, locus YNR049C, strain mso1, stronger effect = lower value 1.04 | S. cerevisiae deletion strains, locus YNR052C, strain pop2, stronger effect = lower value 1.03 | S. cerevisiae deletion strains, locus YOL006C, strain TOP1, stronger effect = lower value 1.08 | S. cerevisiae deletion strains, locus YOL012C, strain htz1 1.37 | S. cerevisiae deletion strains, locus YOL147C, strain pex11, stronger effect = lower value 1.02 | S. cerevisiae deletion strains, locus YOR001W, strain rrp6, stronger effect = lower value 1.03 | S. cerevisiae deletion strains, locus YOR061W, strain CKA2, stronger effect = lower value 1.03 | S. cerevisiae deletion strains, locus YOR069W, strain VPS5, stronger effect = lower value 1.02 | S. cerevisiae deletion strains, locus YOR070C, strain gyp1, stronger effect = lower value 1.04 | S. cerevisiae deletion strains, locus YOR080W, strain dia2, stronger effect = lower value 0.999 | S. cerevisiae deletion strains, locus YOR083W, strain WHI5, stronger effect = lower value 1.04 | S. cerevisiae deletion strains, locus YOR106W, strain vam3, stronger effect = lower value 1.03 | S. cerevisiae deletion strains, locus YOR136W, strain idh2, stronger effect = lower value 1.03 | S. cerevisiae deletion strains, locus YOR144C, strain elg1, stronger effect = lower value 1.02 | S. cerevisiae deletion strains, locus YOR184W, strain ser1, stronger effect = lower value 1 | S. cerevisiae deletion strains, locus YOR265W, strain rbl2, stronger effect = lower value 1.05 | S. cerevisiae deletion strains, locus YOR270C, strain vph1, stronger effect = lower value 1.11 | S. cerevisiae deletion strains, locus YOR290C, strain snf2, stronger effect = lower value 1.05 | S. cerevisiae deletion strains, locus YOR316C, strain cot1, stronger effect = lower value 1.01 | S. cerevisiae deletion strains, locus YPL051W, strain arl3, stronger effect = lower value 1.06 | S. cerevisiae deletion strains, locus YPL055C, strain LGE1, stronger effect = lower value 1.04 | S. cerevisiae deletion strains, locus YPL078C, strain atp4, stronger effect = lower value 1.08 | S. cerevisiae deletion strains, locus YPL106C, strain sse1, stronger effect = lower value 1.05 | S. cerevisiae deletion strains, locus YPL240C, strain hsp82, stronger effect = lower value 1.02 | S. cerevisiae deletion strains, locus YPL241C, strain CIN2, stronger effect = lower value 1.03 | S. cerevisiae deletion strains, locus YPR119W, strain clb2, stronger effect = lower value 0.996 | S. cerevisiae deletion strains, locus YPR141C, strain kar3, stronger effect = lower value 1.02 | S. cerevisiae deletion strains, locus YPR163C, strain tif3, stronger effect = lower value 1.03 | S. cerevisiae deletion strains, locus YPR167C, strain met16, stronger effect = lower value 1.01 | S. cerevisiae deletion strains, strain wtn01, stronger effect = lower value 1.01 | S. cerevisiae strains, strain wild type, stronger effect = lower value 1.04
